This is a sample that favours compounds with a hit; in the whole collection about 1.1% have one here.
PrPC surface inh: reduces human prion protein on the cell surface | P04156 | 370,000 tested, 0.43% active | inhibition, % at 13.8 µM | cell surface PrPC, TR-FRET read-out; in the data active means inhibition above about 24%; further: 0% = median of the test wells and 100% = reference compound wells
PrP UTR inh: suppresses PrP 5' UTR mRNA reporter expression | cell-based PrP 5' UTR mRNA reporter, plate reader | inhibition, % (concentration not given with the values) | 340,000 tested, 0.35% active | AID 488862; in the data active means inhibition above about 52%; further: 0 = median of the neutral control wells
BJeLR lethal: kills HRASV12-expressing BJeLR cells; BJeLR (HRASV12) viability, CellTiter-Glo ATP luminescence, 48 h; inhibition, % (no concentration beside the values); 300,000 tested, 0.17% active; AID 1554; in the data active means inhibition above about 50%
MazEF act: increases E. coli MazEF RNase cleavage of RNA; P0AE70; FAM/BHQ RNA-DNA oligo cleavage fluorescence, 5 h; activation, % at 20 µM; 350,000 tested, 0.32% active; in the data active means activation above about 50%
PrPC TRFRET cf: confirmation of inhibitors of cell surface human prion protein; shares compounds with PrPC surface inh; AID 743200; cell surface PrPC level, TR-FRET; 1,500 tested, 65% active; inhibition, % at 13.8 µM; in the data active means inhibition above about 25%
LD9 cytotox: kills or reduces viability of LD9 cells in PrPc counter-screen. shares compounds with PrPC surface inh. 1,500 tested, 29% active. LD9 cells cytotoxicity, luminescence viability. AID 743201. inhibition, % at 13.8 µM; in the data active means inhibition above about 9.5%
Starred values were filed as active, the others as inactive; x = no result given.

SMILES | PrPC surface inh | PrP UTR inh | BJeLR lethal | MazEF act | PrPC TRFRET cf | LD9 cytotox
COc1ccc(NC(=O)c2cc3ccccc3[nH]2)cc1 | -6 | -62 | -1 | -1 | x | x
NC(=O)c1cc(NC(=O)CCc2nc3ccccc3s2)cc(C(N)=O)c1 | 37* | 0 | -8 | -5 | 31* | 5
O=C(N[C@H](C(=O)N1CCC[C@H]1C(=O)NCCc1ccccc1Cl)c1ccccc1)c1ccc(Cl)cc1Cl | 1 | x | x | x | x | x
CC(C)C[C@H]1COc2c(Cl)cccc2S(=O)(=O)N1Cc1ccc(F)cc1F | 5 | x | x | x | x | x
CCO[C@H]1OC(C(=O)NCc2nc3ccccc3[nH]2)=C[C@@H](C2CCCCC2)[C@@H]1CCCO | 44* | -11 | -2 | 5 | 25* | 1
COc1ccccc1N1CCN(C(=O)CSc2ncnc3scc(-c4ccccc4)c23)CC1 | 7 | -5 | 4 | 1 | x | x
COC(=O)CSc1ncnc2scc(-c3ccccc3)c12 | 50* | -10 | 2 | -2 | 67* | -1
CCOc1ccccc1C1CC(=O)Nc2cc(C)c(C)cc21 (stereo not drawn) | 6 | -10 | 39 | 1 | x | x
COC(=O)c1cc(=O)nc(NN=Cc2ccccc2O)s1 | 3 | x | x | x | x | x
Cc1ccc(C(=O)NCCc2ccncc2)cc1 | -7 | -33 | 2 | -2 | x | x
O=C(CSc1ncnc2ccccc12)NCc1ccco1 | 76* | -1 | 3 | -2 | 77* | -1
C[C@H](O)[C@@H]1CN2CCc3ccc(-c4ccc5c(c4)OCO5)cc3[C@@H]2C[C@@H]1N(C)C(=O)NC1CCCCC1 | -9 | x | x | x | x | x
CCCNC(=O)c1cc(Cl)c(NC(=O)C2=C(C)OCCS2)cc1OC | 26* | -28 | -2 | 4 | 32* | -2
Cn1c2ccccc2c(=O)c2ccc(C#Cc3ccc(N)cc3)cc21 | 29* | -18 | -9 | -35 | 53* | 19*
COc1cc(C(=O)Nc2ccc3c(c2)nc(C)n3C)cc(OC)c1OC | 8 | -33 | 32 | 0 | x | x
COC(=O)[C@]12C[C@H](CC(=O)NCCC(C)C)C(=O)N(Cc3ccc(Cl)cc3Cl)C1=C[C@H](COCc1ccccc1)O[C@@H]2C | 1 | x | x | x | x | x
CCc1c(C)c(C#N)c2nc3ccccc3n2c1N(C)C | 4 | -3 | x | -1 | x | x
COc1ccc2sc3ccccc3c(=O)c2c1OC | 29* | -35 | 2 | 4 | 38* | -7
Cn1c(N2CCC(C(N)=O)CC2)nc2c1c(=O)n(Cc1cccc(Br)c1)c(=O)n2C | 42* | -8 | 0 | 2 | 59* | -5
Cc1c(C)c2cc(Cl)c(OCC(=O)Nc3ccccn3)cc2oc1=O | -3 | x | x | -55 | x | x
N#Cc1ccc(NC(=O)Nc2ccc(Cl)cc2)cc1 | 27* | -39 | 12 | 6 | 32* | 16*
O=C(N[C@H](C(=O)N1CCC[C@H]1C(=O)NC1CCCC1)C1CCCCC1)C1CCCC1 | -1 | x | x | x | x | x
COc1ccc(-n2ncc3c(N4CCC(C(N)=O)CC4)ncnc32)cc1 | 36* | -44 | 0 | 8 | 29* | -4
COc1ccc2cc(C(=O)NCc3ccco3)c(=Nc3ccc(C(=O)O)cc3)oc2c1 | -10 | -36 | -7 | -3 | x | x
CNc1ncc(C(=O)c2ccc(Cl)cc2)s1 | 62* | -53 | 6 | 3 | 78* | -9
SMILES | PrPC surface inh | PrP UTR inh | BJeLR lethal | MazEF act | PrPC TRFRET cf | LD9 cytotox
COC(=O)C1=C(C)N(Cc2ccc(C(F)(F)F)cc2)C(=NCc2cc(OC)c(OC)c(OC)c2)NC1c1cccc(Cl)c1 (stereo not drawn) | 7 | x | x | x | x | x
O=C(Nc1ccc(N2CCOCC2)cc1)c1cc2c(s1)CCCCC2 | 25* | -22 | 2 | 6 | 12 | 12*
COc1ccc(C2CC(=O)C(c3cccc(F)c3)=CN2Cc2ccccc2)cc1 (stereo not drawn) | 13 | x | x | x | x | x
CCCc1c(-c2cccc(F)c2)ncn1Cc1ccccc1OC | 17 | x | x | x | x | x
O=C1OCCC1Sc1ncnc2sccc12 (stereo not drawn) | 31* | -17 | -3 | 3 | 32* | 3
Cc1cccc(-n2c(-c3ccco3)n[nH]c2=S)c1 | 31* | -9 | -6 | -4 | 33* | -3
COc1ccc(C(=O)Nc2nnc(Cc3cccs3)s2)cc1OC | 65* | -14 | 1 | 15 | 36* | -1
NC(Cc1ccccc1)c1csc(NC(=O)Nc2ccccc2Oc2ccccc2)n1 (stereo not drawn) | 25* | x | x | x | 27* | -1
Cc1cc(-c2cccc(Br)c2)c(C#N)c(N)n1 | 44* | -2 | x | 8 | 42* | 1
Cn1cnc([N+](=O)[O-])c1Sc1nnc(-c2ccccc2)c(-c2ccccc2)n1 | -12 | x | x | x | x | x
Cc1ccc(C(=O)Nc2nc(-c3ccccn3)cs2)cc1S(=O)(=O)N1CCOCC1 | 25* | 39 | x | 4 | 23 | 3
CCOCCOC(=O)c1[nH]c2c(c1C)C(=O)CC(c1cc(OC)c(OC)c(OC)c1)C2 (stereo not drawn) | 13 | -1 | 5 | 4 | x | x
O=C(CSc1ncnc2ccccc12)Nc1cccc(S(=O)(=O)N2CCOCC2)c1 | 68* | -45 | 3 | 4 | 66* | 3
Cn1cccc1C(=O)N1CCN(S(=O)(=O)c2ccc(Br)s2)CC1 | 8 | x | x | x | x | x
Cc1cccc(C(O)c2ncc(-c3ccc(C(F)(F)F)cc3)[nH]2)c1C (stereo not drawn) | 26* | x | x | x | 18 | 0
Cc1ccccc1CNC(=O)C1CCC(CNS(=O)(=O)c2cccc3cccnc23)CC1 (stereo not drawn) | 4 | x | x | x | x | x
CCOC(=O)[C@@]12CCC3=C1N(CCC3)C(=O)[C@H](CC(=O)NCc1cccc3ccccc13)C2 | 1 | x | x | x | x | x
Nc1ccn([C@@H]2O[C@H](C(=O)N[C@H](Cc3ccccc3)C(=O)N3CCC(F)(F)CC3)[C@@H](O)[C@H]2O)c(=O)n1 | -2 | x | x | x | x | x
CC(=O)c1ccc(NC(=O)CSc2nc(C3CC3)nc3ccccc23)cc1 | 0 | 15 | 0 | 26 | x | x
COc1ccc(-c2csc(NC(=O)c3ccccc3NS(=O)(=O)c3ccc(F)c(F)c3)n2)cc1 | 32* | -35 | 16 | 6 | 44* | 38*
COc1cc(NS(=O)(=O)c2ccc(C)cc2)c2ncccc2c1 | 51* | 5 | 23 | 1 | 51* | 69*
CS(=O)(=O)Nc1ccccc1C(=O)N1CCOCC1 | 34* | -30 | 4 | 2 | 9 | -5
COC(=O)[C@]12C[C@H](CC(=O)NCc3ccc(OC)c(OC)c3)C(=O)N(Cc3ccc(Cl)cc3Cl)C1=C[C@H](C(C)C)O[C@@H]2C1CC1 | 6 | x | x | x | x | x
CCCCCCCCN1C(=O)[C@@H](CC(=O)N2CCSCC2)C[C@@]2(C(=O)OC)C1=C[C@H](C(C)(C)C)O[C@@H]2C | -1 | x | x | x | x | x
COc1cc(C2CC(=O)Oc3cc4c(cc32)OCO4)cc(OC)c1OC (stereo not drawn) | -5 | -13 | x | 0 | x | x
CCN1C(=S)SC(=O)C1=C1C=C(C)N(Cc2ccco2)C(C)=C1 | -18 | -72 | 7 | -9 | x | x

Bioassay records as filed in PubChem BioAssay.
